Measurements reported in PubChem BioAssay AID652180 (National Center for Advancing Translational Sciences (NCATS), 2013).
Inconclusive results are not listed. Unmarked numbers belong to inactive results. Activity calls are given as the source filed them. Calls follow the shape of the dose curve; as a rule, active = well fitted inhibition curve with a large enough effect; inconclusive = small, poorly fitted or top-dose-only effect; inactive = no such curve, though single readings can be large or run the other way.

Test: qHTS Assay for Lipid Storage Modulators: 3T3L1 Assay against Probe and Analogs
Conditions: 3T3-L1 lipid droplets, BODIPY imaging, oleic acid, 18-24 h; series mostly up to 46.1 µM; activity change, negative = decreased lipid storage: at the top concentration
From the text: Storing lipids as a reservoir for energy or the anabolism of elementary metabolites is a common feature of probably all cells and is conserved from bacteria to humans. The universal cellular lipid storage organelle is the so-called lipid storage droplet (LD). Although ubiquitous, LDs share a simple structure composed of a hydrophobic core that harbors the storage lipids, which is shielded by a droplet-specific phospholipid monolayer to which proteins are attached. The current model of LD biogenesis involves an incorporation of the lipid core into the membrane leaflets of the endoplasmic reticulum (ER) followed by a subsequent budding-like maturation of a LD, which ultimately pinches off. Once released, LD volume can increase by localized lipogenesis or fusion of existing droplets. Storage lipids are re-mobilized enzymatically by lipase activity. Lipase regulation in the adipocyte is heavily studied and involves multiple components including catecholamine signaling, the LD-associated proteins Perilipin and comparative gene identification-58 (CGI-58) and at least two lipases named hormone sensitive lipase (HSL) and adipocyte triglyceride lipase (ATGL). LD regulation outside of the adipocyte is poorly understood and only few components are known. However, there is an urgent need to learn more about ectopic fat depots as mislocalized storage of lipids, for example in the liver or muscle, is an eminent health problem associated with insulin resistance or the metabolic syndrome. We developed a laser-scanning cytometer assay to enable 1,536-well screening and combined the results of the small molecules screen with an RNAi database based on lipid storage. In this assay we tested analogs of the probe against a mammalian cell line (3T3L1), to see if these small molecules could disrupt lipid storage. NIH Molecular Libraries Probe Production Centers Network [MLPCN] NIH Chemical Genomics Center [NCGC] MLPCN Grant: MH085686 Assay Submitter (PI): Mathias Beller, Max-Planck-Institut fur Biophysikalische Chemie
3T3L1 cells were obtained from ATCC (CL-173). 4 uL of cells at 1.25 X 105 cell/mL were dispensed into 1536 well Poly-D-Lysine coated black with clear bottom imaging plates (Corning, #7356) to obtain 500 cells/well, and cultured at 37 °C, 95% humidity, and 5% CO2 overnight. The culture medium used was OPTI-MEM containing 5% fetal bovine serum (FBS). Triacsin C (Sigma-Aldrich T-4540), an inhibitor of long-chain fatty acyl CoA synthetase that blocks synthesis of triglycerides, was used as a positive control for lipid under-storage. A total of 23 nL of compounds dissolved in DMSO at different concentrations were transferred to the assay plates using a Kalypsys 1536-pin tool, the final DMSO concentration was 0.46%. One microliter of oleic acid at 400 uM (Calbiochem, #4954) was added to induce lipid droplet formation in the cells, and the plates were lidded. After 18-24 hours of incubation at 37 °C, 95% humidity, and 5% CO2, cells were fixed (8 % paraformaldehyde in PBS, 30 min, room temperature), washed three times with PBS, then stained for lipid droplet and nucleus using 4uL of PBS solution containing BODIPY lipid dye 493/503 (1:2000 dilution, Life Technologies, #3922) and Hoechst 33342 (1:1000, Life Technologies, #H3570) with Washer dispenser EL406(Biotek). Images were acquired using InCell 2000 (GE). Number of cells, number of lipids and sizes of lipids were analysis using GE Investigator software.

Row | Compound | activity change, negative = decreased lipid storage [%] | Potency
1 | CCOc1ccc(CCNC(=O)c2cc3ncccc3n2Cc2cccc(C)n2)cc1OCC | -26 | 
2 | CCOc1ccc(CCNC(=O)c2ccccc2)cc1OCC |  | 2350 nM (active)
3 | CCOc1ccc(CCNC(=O)c2ccc(Oc3ccccc3)cc2)cc1OCC |  | 246 nM (active)
4 | CCOc1ccc(CCNC(=O)c2cc3sccc3n2Cc2ccc(F)cc2F)cc1OCC |  | 23.5 nM (active)
5 | CCOc1ccc(CCNC(=O)c2cc3ccccc3n2Cc2ccccn2)cc1OCC |  | 46.9 nM (active)
6 | CCOc1ccc(CCNC(=O)c2cc3cnccc3n2Cc2cccc(C)n2)cc1OCC | -20 | 
7 | CCOc1ccc(CCNC(=O)c2cc3ccncc3n2Cc2cccc(C)n2)cc1OCC | -25.1 | 
